A short description of assay [1]: qHTS assay to identify small molecule antagonists of the thyroid receptor (TR) signaling pathway (AID 743065). Further: nearly all actives have a fitted effect of over 55% in size. Further: potency means the concentration at half of the fitted maximal effect. The method, boiled down:
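Antagonism measured as loss of luciferase signal in GH3 cells stably carrying a TRE-luciferase reporter, co-treated with compound and T3 (1 nM final) for 23.5 h at 37 C. Viability was read in the same well by CellTiter-Fluor.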
(In qHTS, concentration-response curves come from the screen itself.)

Assay [2] has as its system thyroid hormone receptor (rat, GH3 cells). The experiment in a line: qHTS assay to identify small molecule agonists of the thyroid receptor (TR) signaling pathway (AID 743066; calls by dose curve).
The target of assay [3] is Estrogen receptor (Homo sapiens) (UniProt P03372). The experiment in a line: qHTS assay to identify small molecule antagonists of the estrogen receptor alpha (ER-alpha) signaling pathway (AID 743069; active means well fitted curve in the direction sought with a large enough effect in the signal ratio in the repeat runs, not every such curve was filed as active; inconclusive means weak or mixed curves, or effect the other way; inactive means no such curve, though single readings can be large or run the other way; the % refers to the signal ratio). The gist of the method:
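ER-alpha-UAS-bla GripTite HEK293 line; 2% charcoal-stripped FBS overnight; plated, 4 hr 37C/5% CO2; cpd in DMSO + 17beta-estradiol, 18 hr 37C; LiveBLAzer B/G FRET substrate 2 hr RT; fluorescence intensity.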

The nature of assay [4]: qHTS assay to identify small molecule antagonists of the estrogen receptor alpha (ER-alpha) signaling pathway - cell viability counter screen (AID 743074; calls by dose curve;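 further: HEK293 cells carrying ER-alpha-UAS-bla reporter stimulated with 17beta-estradiol; nearly all actives have a fitted effect of over 45% in size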; further: potency means the concentration at half of the fitted maximal effect).
The target in assay [5] is Estrogen receptor (Homo sapiens) (UniProt P03372). The experiment in a line: qHTS assay to identify small molecule agonists of the estrogen receptor alpha (ER-alpha) signaling pathway (AID 743075; calls by dose curve;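 further: HEK293 GripTite cells with ER-alpha and UAS-driven beta-lactamase reporter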; further: potency means the concentration at half of the fitted maximal effect).
Assay [6] is described as follows: qHTS assay to identify small molecule antagonists of the estrogen receptor alpha (ER-alpha) signaling pathway using the BG1 cell line (AID 743080; calls by dose curve;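 further: BG1 cells stimulated with 17beta-estradiol alongside compound; nearly all actives have a fitted effect of over 25% in size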; further: potency means the concentration at half of the fitted maximal effect). To be noted: BG1Luc4E2 ERE-luciferase antagonist mode, luminescence; activity change, negative = inhibition: at 70.3 µM (top of the series). The gist of the method:
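Quantitative HTS on the Tox21 10K library: BG1 cells with endogenous ER-alpha and ERE-luciferase reporter, 17beta-estradiol stimulation, 21.5 h compound exposure, luminescence endpoint with parallel fluorescence cytotoxicity counter-read.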

Assay [7] can be described thus: qHTS assay to identify small molecule antagonists of the estrogen receptor alpha (ER-alpha) signaling pathway using the BG1 cell line - cell viability counter screen (AID 743081).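 Further: compound given together with 17beta-estradiol as the ER stimulus; nearly all actives have a fitted effect of over 45% in size.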
For the next assay, the target named is Aromatase (Homo sapiens) (UniProt P11511). The experiment in a line: qHTS assay to identify aromatase inhibitors (AID 743083). Further: nearly all actives have a fitted effect of over 55% in size. Further: potency means the concentration at half of the fitted maximal effect.
Assay [8] is described as follows: qHTS assay to identify aromatase inhibitors - cell viability counter screen (AID 743084).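 Further: cells stimulated with testosterone during compound exposure; nearly all actives have a fitted effect of over 55% in size.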 Further: potency means the concentration at half of the fitted maximal effect.
Assay [9] concerns the target Aryl hydrocarbon receptor (Homo sapiens) (UniProt P35869). The experiment in a line: qHTS assay to identify small molecule that activate the aryl hydrocarbon receptor (AhR) signaling pathway (AID 743085). Further: nearly all actives have a fitted effect of over 15% in size. Further: potency means the concentration at half of the fitted maximal effect.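 On activation: HG2L7.5c1 human HepG2 liver cells with stably integrated DRE-driven firefly reporter.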 The method, boiled down:
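Luminescence read-out: ONE-Glo reagent, 30 min at room temperature, in HG2L7.5c1 HepG2 reporter cells treated 24 h at 37C. Viability was measured beforehand by CellTiter-Fluor fluorescence after 30 min at 37C.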

A short description of assay [10]: qHTS assay to identify small molecule that activate the aryl hydrocarbon receptor (AhR) signaling pathway - cell viability counter screen (AID 743086). Further: nearly all actives have a fitted effect of over 45% in size. Further: potency means the concentration at half of the fitted maximal effect. The method, boiled down:
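Cytotoxicity counter screen: CellTiter-Fluor signal (30 min, 37 C) in 4000 HepG2 cells/well carrying the DRE-luciferase reporter, following 24 h compound exposure at 37 C.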

For assay [11], the target named is Peroxisome proliferator-activated receptor gamma (Homo sapiens) (UniProt P37231). The experiment in a line: qHTS assay to identify small molecule agonists of the peroxisome proliferator-activated receptor gamma (PPARg) signaling pathway (AID 743094; active means well fitted activation curve with a large enough effect in the signal ratio in the repeat runs, not every such curve was filed as active; inconclusive means weak or mixed curves, or effect the other way; inactive means no such curve, though single readings can be large or run the other way; the % refers to the signal ratio). The method, boiled down: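 Beta-lactamase FRET fluorescence was the read-out after a 1 h room-temperature substrate step, following 17 h compound treatment at 37C of HEK293H cells expressing a UAS-driven bla reporter responsive to PPARg.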

The target is the same in assay [12]. The experiment in a line: qHTS assay to identify small molecule antagonists of the peroxisome proliferator-activated receptor gamma (PPARg) signaling pathway (AID 743191; calls by dose curve; further: nearly all actives have a fitted effect of over 30% in size). The gist of the method:
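Beta-lactamase reporter under UAS control in HEK293H PPARg-bla cells; compound treatment 17 h at 37C. Read-out: fluorescence intensity after 1 h room-temperature incubation with LiveBLAzer B/G FRET substrate.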

A short description of assay [13]: qHTS assay to identify small molecule antagonists of the peroxisome proliferator-activated receptor gamma (PPARg) signaling pathway - cell viability counter screen (AID 743194). Further: nearly all actives have a fitted effect of over 55% in size. Further: potency means the concentration at half of the fitted maximal effect. The gist of the method:
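Viability was measured as CellTiter-Glo luminescence in GeneBLAzer PPARg UAS-bla HEK293H cells. These cells had been exposed 17 h at 37 C to compounds together with rosiglitazone at 50 nM final, with the beta-lactamase readout taken in the same wells.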

Assay [14] is described as follows: qHTS assay for small molecule agonists of the antioxidant response element (ARE) signaling pathway - cell viability counter screen (AID 743203; calls by dose curve; further: nearly all actives have a fitted effect of over 55% in size; further: potency means the concentration at half of the fitted maximal effect). The method, boiled down: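 HepG2 cells carrying ARE-driven beta-lactamase; 2,000 cells/well; 5 hrs plating; compound pinned from DMSO; 16 hrs 37C/5% CO2; CellTiter-Glo added; 30 min RT; luminescence.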
Assay [15] in a line: qHTS assay for small molecule activators of the heat shock response signaling pathway - cell viability counter screen (AID 743209). Further: nearly all actives have a fitted effect of over 50% in size. Further: potency means the concentration at half of the fitted maximal effect. The method, boiled down:
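Luminescence from CellTiter-Glo, added after the beta-lactamase FRET read, gave the viability signal. Cells were HSE-bla HeLa treated with DMSO-dissolved compounds for 5 h at 37 C following overnight plating.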

A short description of assay [16]: qHTS assay for small molecule activators of the heat shock response signaling pathway (AID 743210; active means well fitted activation curve with a large enough effect in the signal ratio in the repeat runs, with a control signal flat, not every such curve was filed as active; inconclusive means weak or mixed curves; the % refers to the signal ratio;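 further: HeLa cells with beta-lactamase reporter driven by heat shock elements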). The gist of the method: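 HeLa HSE-bla cells, overnight plating; cpd in DMSO 5 h, 37 C; LiveBLAzer B/G FRET substrate 2.5 h RT; fluorescence intensity read.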
A short description of assay [17]: qHTS assay to identify small molecule antagonists of the thyroid receptor (TR) signaling pathway - cell viability counter screen (AID 743064). Further: nearly all actives have a fitted effect of over 50% in size. Further: potency means the concentration at half of the fitted maximal effect. The method, boiled down:
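GH3.TRE-Luc cells, 4 h pre-plating; cpd + T3 1 nM final; 37 °C 23.5 h; CellTiter-Fluor 30 min; fluorescence read.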

Assay [18] concerns the target Estrogen receptor (Homo sapiens) (UniProt P03372). The experiment in a line: qHTS assay to identify small molecule agonists of the estrogen receptor alpha (ER-alpha) signaling pathway using the BG1 cell line (AID 743079). Further: nearly all actives have a fitted effect of over 20% in size. As to conditions: BG1Luc4E2 cells, ERE-luciferase agonist, 22 h; activation: at 70.3 µM (top of the series).
Assay [19] in a line: qHTS assay for small molecule agonists of the antioxidant response element (ARE) signaling pathway (AID 743202; active means well fitted activation curve with a large enough effect in the signal ratio in the repeat runs, not every such curve was filed as active; inconclusive means weak or mixed curves, or effect the other way; inactive means no such curve, though single readings can be large or run the other way; the % refers to the signal ratio; further: potency means the concentration at half of the fitted maximal effect). The method, boiled down:
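Quantitative high-throughput format in HepG2 cells bearing an integrated ARE-beta-lactamase reporter. Compound exposure lasted 16 h at 37 C, and fluorescence was read 2 h after adding LiveBLAzer B/G substrate at room temperature.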

Here are results for 16 molecules from PubChem BioAssay (Tox21).

Each structure is given as a SMILES string. Values joined by “and” are separate entries in the source; they are usually repeats but may differ in a detail not shown here. Equal values may be shown once. Active and inactive are the calls of the source. Unless noted, the call rests on the fitted dose curve; in most records, active means well fitted curve in the direction sought with a large enough effect in the repeat runs; inconclusive means weak or mixed curves; inactive means no such curve, though single readings can be large; an effect the other way counts as inactive or inconclusive.

Sequence of Estrogen receptor (Homo sapiens) (P03372 whole entry, looked up): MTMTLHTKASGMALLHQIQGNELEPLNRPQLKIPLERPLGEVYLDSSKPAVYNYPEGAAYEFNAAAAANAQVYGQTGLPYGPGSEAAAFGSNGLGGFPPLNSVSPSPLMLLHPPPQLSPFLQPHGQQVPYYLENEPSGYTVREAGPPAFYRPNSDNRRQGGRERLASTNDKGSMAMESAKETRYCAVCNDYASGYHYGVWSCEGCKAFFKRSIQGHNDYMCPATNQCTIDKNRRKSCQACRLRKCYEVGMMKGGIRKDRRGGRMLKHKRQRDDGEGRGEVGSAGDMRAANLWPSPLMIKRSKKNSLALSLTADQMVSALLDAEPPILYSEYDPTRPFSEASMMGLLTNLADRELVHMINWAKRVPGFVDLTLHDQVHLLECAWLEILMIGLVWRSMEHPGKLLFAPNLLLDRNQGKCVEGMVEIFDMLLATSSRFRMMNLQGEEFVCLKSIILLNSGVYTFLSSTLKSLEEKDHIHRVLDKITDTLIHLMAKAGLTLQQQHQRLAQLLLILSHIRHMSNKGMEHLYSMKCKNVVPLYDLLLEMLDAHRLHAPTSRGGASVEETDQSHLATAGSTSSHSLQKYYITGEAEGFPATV
Sequence of Peroxisome proliferator-activated receptor gamma (Homo sapiens) (P37231 whole entry, looked up): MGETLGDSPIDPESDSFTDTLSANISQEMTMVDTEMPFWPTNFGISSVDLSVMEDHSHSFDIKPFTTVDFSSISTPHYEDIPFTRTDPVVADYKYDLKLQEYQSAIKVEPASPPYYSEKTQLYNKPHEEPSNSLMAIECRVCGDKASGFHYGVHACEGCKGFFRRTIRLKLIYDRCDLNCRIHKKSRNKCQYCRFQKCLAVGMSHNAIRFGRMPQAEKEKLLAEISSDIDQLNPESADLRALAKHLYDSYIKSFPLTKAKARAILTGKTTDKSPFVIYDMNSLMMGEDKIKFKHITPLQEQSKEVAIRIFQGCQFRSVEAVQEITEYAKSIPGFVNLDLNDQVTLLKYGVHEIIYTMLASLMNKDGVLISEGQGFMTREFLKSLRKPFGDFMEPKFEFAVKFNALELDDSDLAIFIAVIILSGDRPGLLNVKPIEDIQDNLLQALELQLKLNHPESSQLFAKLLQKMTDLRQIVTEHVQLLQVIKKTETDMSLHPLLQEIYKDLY
Sequence of Aromatase (Homo sapiens) (P11511 whole entry, looked up): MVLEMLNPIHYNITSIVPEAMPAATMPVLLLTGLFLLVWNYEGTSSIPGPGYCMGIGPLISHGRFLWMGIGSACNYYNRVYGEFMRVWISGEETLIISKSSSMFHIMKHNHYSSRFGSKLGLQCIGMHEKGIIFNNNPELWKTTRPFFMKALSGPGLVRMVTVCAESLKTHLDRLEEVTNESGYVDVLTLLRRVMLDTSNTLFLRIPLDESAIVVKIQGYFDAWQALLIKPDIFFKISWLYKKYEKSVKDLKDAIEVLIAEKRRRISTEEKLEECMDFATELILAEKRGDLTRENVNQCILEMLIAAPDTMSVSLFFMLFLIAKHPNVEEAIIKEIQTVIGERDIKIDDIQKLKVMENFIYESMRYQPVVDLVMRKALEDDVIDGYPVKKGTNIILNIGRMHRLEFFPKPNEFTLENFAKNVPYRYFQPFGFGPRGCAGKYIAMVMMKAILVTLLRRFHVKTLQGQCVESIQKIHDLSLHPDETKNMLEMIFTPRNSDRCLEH
Sequence of Aryl hydrocarbon receptor (Homo sapiens) (P35869 whole entry, looked up): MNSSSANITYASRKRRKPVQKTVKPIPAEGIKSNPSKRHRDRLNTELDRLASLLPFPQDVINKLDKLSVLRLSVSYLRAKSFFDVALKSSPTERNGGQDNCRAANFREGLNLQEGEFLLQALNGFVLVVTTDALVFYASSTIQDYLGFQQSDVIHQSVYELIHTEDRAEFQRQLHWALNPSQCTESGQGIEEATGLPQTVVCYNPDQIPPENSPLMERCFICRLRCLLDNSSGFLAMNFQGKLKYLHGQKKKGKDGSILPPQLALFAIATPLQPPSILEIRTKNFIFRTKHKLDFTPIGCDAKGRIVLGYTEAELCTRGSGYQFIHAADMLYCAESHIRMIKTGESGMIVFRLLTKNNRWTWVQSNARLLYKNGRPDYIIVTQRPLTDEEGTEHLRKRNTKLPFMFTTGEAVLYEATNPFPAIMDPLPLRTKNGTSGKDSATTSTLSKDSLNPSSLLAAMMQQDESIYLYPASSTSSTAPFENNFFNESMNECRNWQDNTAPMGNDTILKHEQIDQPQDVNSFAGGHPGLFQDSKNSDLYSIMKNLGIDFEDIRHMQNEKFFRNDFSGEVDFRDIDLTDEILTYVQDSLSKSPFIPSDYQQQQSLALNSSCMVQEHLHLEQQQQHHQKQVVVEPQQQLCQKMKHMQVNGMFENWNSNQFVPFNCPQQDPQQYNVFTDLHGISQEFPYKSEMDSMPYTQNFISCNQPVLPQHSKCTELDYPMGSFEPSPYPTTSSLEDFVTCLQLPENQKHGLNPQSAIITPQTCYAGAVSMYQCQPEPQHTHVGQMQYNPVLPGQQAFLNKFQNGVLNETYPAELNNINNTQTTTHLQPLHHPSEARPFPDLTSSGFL

As for `CCCCCCCCCCCCCCCC`, the Potency entry in assay [1], in assay [2], in assay [3], in assay [4], in assay [5] and in assay [6] was “inactive” each time. For the same molecule, the Potency result (in assay [7]; in the assay with Aromatase (Homo sapiens); in assay [8]; in [9]; in [10]; in assay [11]) was “inactive” throughout. Further, the Potency result in assay [12], in [13], in assay [14], in assay [15] and in [16] was “inactive” throughout.

In the case of `O=C1c2c(O)ccc(O)c2C(=O)c2c(NCCNCCO)ccc(NCCNCCO)c21`, the Potency in assay [17] was 0.569 µM (active); in the assay with Aromatase (Homo sapiens), 9.02 µM (active). The Potency result in assay [2], in [4], in [7] and in assay [9] was “inactive” each time.

Regarding `O=C(NO)c1ccccc1`, the Potency in assay [17] is 26 µM (active). For the same molecule, the Potency entry (with Aromatase (Homo sapiens); in assay [9]; in [10]; in [15]; in [16]) was “inactive” each time.

`O=C(Nc1ccc(Cl)c(Cl)c1)c1cc(Cl)cc(Cl)c1O`: the Potency in [17] is 4.86 µM (active); in assay [4], 2.45 µM (active); in [5], 0.436 µM [inconclusive] (active); in [6], 4.86 µM (active); in the assay with Aromatase (Homo sapiens) it was 6.11 µM (active); in assay [9], 109 nM (active). The Potency is 0.49 µM (active) in assay [13] and 24.3 µM (active) in [14]. The Potency entry in assay [2], in [7] and in assay [10] was “inactive” each time.

With `ClC/C=C\CCl`, the Potency result in assay [1], in assay [2], in assay [3], in assay [4], in [5] and in assay [18] was “inactive” in each case. Besides, the Potency result (in [6]; in [7]; with Aromatase (Homo sapiens); in [8]; in [10]; in assay [11]) was “inactive” each time. Further, the Potency entry in [12], in assay [13], in assay [14], in assay [15] and in assay [16] was “inactive” each time.

Turning to `Oc1c(Br)cc(Br)c2cccnc12`, the Potency was 26.6 µM (active) in assay [17] and 668 nM (active) in assay [9]. The Potency entry (in assay [5]; with Aromatase (Homo sapiens); in assay [8]; in assay [10]; in assay [11]; in assay [14]) was “inactive” throughout. For the same molecule, the Potency result in [15] was “inactive”.

As for `O=C1Nc2ccc(Cl)cc2[C@@](C#CC2CC2)(C(F)(F)F)O1`, the Potency was 29.8 µM (active) in assay [17]; 33.5 µM (active) in [6]; 23.7 µM (active) with Aromatase (Homo sapiens); 13.3 µM (active) in assay [19]; 5.31 µM (active) in assay [15]. Further, the Potency entry in assay [4], in [5], in assay [7], in [10], in assay [11] and in assay [14] was “inactive” throughout.

Consider `Cc1c(C(=O)O)cccc1[N+](=O)[O-]`, for which the Potency result (in assay [17]; in assay [2]; in assay [4]; in assay [7]; in the assay with Aromatase (Homo sapiens); in assay [8]) was “inactive” in each case. Moreover, the Potency result in [9], in [10], in assay [11], in assay [12], in assay [13] and in assay [19] was “inactive” in each case. The Potency result in [14] and in assay [15] was “inactive” in each case.

Regarding `CC1=C(/C=C/C(C)=C/C=C/C(C)=C\C=O)C(C)(C)CCC1`, the results for the Potency in [1] and in assay [14] were 29 µM (active) and 51.6 µM (active), respectively. The Potency entry in assay [2], in assay [9], in [10] and in assay [13] was “inactive” in each case.

`CN(C)c1ccc(N=NS(=O)(=O)O)cc1`: the Potency result in assay [1], in assay [2], in assay [14] and in assay [15] was “inactive” in each case. Also, the Potency in [9] was 14500 nM (active); in assay [19], 8.63 µM (active).

Regarding `C=CC(=C)CCC=C(C)C`, the Potency result (in [1]; in [2]; in [4]; in assay [7]; in the assay with Aromatase (Homo sapiens); in assay [8]) was “inactive” in each case. Besides, the Potency result in assay [10], in assay [11], in assay [13], in assay [14] and in assay [15] was “inactive” throughout.

Take `Nc1ccc2cc3ccc(N)cc3nc2c1`: the Potency in [1] is 5.31 µM (active) and 3.06 µM (active); with Aromatase (Homo sapiens) it was 16.8 µM (active) and 6.11 µM (active); in assay [9] it was 11.9 µM (active) and 6.11 µM (active); in [14], 24.3 µM (active) and 29.8 µM (active); in [15], 43.6 µM (active). The Potency entry in assay [2], in assay [4] and in assay [16] was “inactive” in each case.

Regarding `CC(C(O)c1ccccc1)N(C)CCOC(c1ccccc1)c1ccccc1` (configuration not stated), the Potency in assay [1] is 16.8 µM (active); in the assay with Aromatase (Homo sapiens), 29.8 µM (active). For the same molecule, the Potency result in [3], in assay [5], in [6], in [9], in assay [10] and in assay [12] was “inactive” each time. Further, the Potency entry in assay [13] and in [16] was “inactive” each time.

With `S=C(SSSSSSC(=S)N1CCCCC1)N1CCCCC1`, the Potency entry in [2], in assay [3], in assay [5], in [18], in assay [7] and in [9] was “inactive” each time. The Potency entry in [11], in assay [12], in assay [13] and in assay [14] was “inactive” each time. The Potency with Aromatase (Homo sapiens) is 0.268 µM (active); in [8] it was 0.379 µM (active); in assay [10] it was 2.39 µM (active); in assay [15] it was 0.0763 µM (active).

As to `CCCCCCCC/C=C\CCCCCCCC(=O)NCc1ccc(O)c(OC)c1`, in assay [1], the Potency is 6.68 µM (active). The Potency entry (in [4]; in assay [7]; with Aromatase (Homo sapiens); in assay [8]; in assay [9]; in [10]) was “inactive” throughout. Further, the Potency result in [11] and in assay [13] was “inactive” throughout.

For the molecule `CCCCCCCCCCCCCC[n+]1ccccc1`, the Potency was 2.43 µM (active) in assay [1]; 24.5 µM (active) in [4]; 4.86 µM (active) in assay [6]; 6.11 µM (active) in the assay with Aromatase (Homo sapiens); 54.5 µM (active) in assay [8]; 54.5 µM (active) in assay [10]. In addition, the Potency is 17.4 µM (active) in assay [13], 27.3 µM (active) in [14] and 30.9 µM (active) in assay [15]. In addition, the Potency entry in assay [2], in [5] and in assay [9] was “inactive” in each case.
